Screening data from PubChem.
Most compounds without a hit are left out; they make up all but 3.3% or so of the library.
Calb FLC – affects C. albicans growth with fluconazole. AID 1979. C. albicans CaCi-2 (fluconazole-resistant clinical isolate) + fluconazole, Alamar Blue growth, 48 h. 300,000 compounds, 0.57% hits. growth inhibition, % (no concentration beside the values);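 active means growth inhibition above about 58% in most replicates, limit read from the data, passing the limit was not always enough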;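 further: all wells also contain fluconazole at 8 µg/ml as a sub-toxic cotreatment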
Cl transport mod – modulators of human KCC2 chloride dependent transport; Q9H2X9; KCC2 cells, thallium flux FluoZin-2 fluorescence; B-score of Tl+ flux slope (higher = more flux/activation; lower = inhibition) at 10 µM; AID 1456; 190,000 compounds, 2.2% hits;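 active means thallium flux slope and its plate-corrected score both differing from the plate sample mean at a set confidence after two filtering rounds, in either direction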;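 further: slope of fluorescence scaled to starting intensity during 10 to 20 s after thallium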
Target sequence (Q9H2X9 whole entry, looked up): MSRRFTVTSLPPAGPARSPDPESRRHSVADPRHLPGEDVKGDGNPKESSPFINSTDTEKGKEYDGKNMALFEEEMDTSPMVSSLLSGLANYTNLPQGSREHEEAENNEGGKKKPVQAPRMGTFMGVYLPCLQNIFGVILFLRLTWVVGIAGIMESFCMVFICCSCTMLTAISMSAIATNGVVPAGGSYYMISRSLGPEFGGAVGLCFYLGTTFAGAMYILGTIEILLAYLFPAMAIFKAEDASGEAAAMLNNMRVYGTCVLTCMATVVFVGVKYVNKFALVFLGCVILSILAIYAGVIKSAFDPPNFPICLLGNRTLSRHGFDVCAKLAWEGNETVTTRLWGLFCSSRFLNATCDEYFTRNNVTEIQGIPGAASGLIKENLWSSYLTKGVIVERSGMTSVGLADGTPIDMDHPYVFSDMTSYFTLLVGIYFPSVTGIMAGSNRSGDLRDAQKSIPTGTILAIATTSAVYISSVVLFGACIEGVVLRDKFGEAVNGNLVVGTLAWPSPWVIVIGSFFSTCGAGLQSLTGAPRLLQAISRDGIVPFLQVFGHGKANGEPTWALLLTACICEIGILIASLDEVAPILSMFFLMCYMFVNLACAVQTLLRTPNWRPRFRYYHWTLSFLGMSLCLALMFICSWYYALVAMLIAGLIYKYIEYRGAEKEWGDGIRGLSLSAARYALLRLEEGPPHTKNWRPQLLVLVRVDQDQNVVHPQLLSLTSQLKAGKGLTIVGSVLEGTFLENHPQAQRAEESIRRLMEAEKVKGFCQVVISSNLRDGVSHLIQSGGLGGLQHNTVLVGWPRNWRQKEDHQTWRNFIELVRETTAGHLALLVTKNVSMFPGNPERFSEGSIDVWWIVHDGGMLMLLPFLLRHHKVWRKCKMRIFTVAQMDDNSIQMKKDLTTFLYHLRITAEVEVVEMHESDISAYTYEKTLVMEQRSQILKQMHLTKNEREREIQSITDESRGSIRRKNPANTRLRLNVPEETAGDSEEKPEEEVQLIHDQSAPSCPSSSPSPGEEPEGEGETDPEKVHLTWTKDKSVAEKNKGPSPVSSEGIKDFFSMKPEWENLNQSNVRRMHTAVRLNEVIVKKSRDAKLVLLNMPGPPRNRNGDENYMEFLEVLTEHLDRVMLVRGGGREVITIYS
PHOSPHO1 inh – blocks human PHOSPHO1 phosphatase activity | 290,000 compounds, 1.1% hits | inhibition, % at 13.3 µM | recombinant PHOSPHO1, absorbance phosphatase assay; in the data active means inhibition above about 60%
Cardio protect – modulators protecting cardiomyocytes from myocardial damage | AID 588492 | 360,000 compounds, 0.63% hits | protection from H2O2 cell death, % at 20 µM | H9c2 cardiomyocytes, H2O2 injury protection, ATPLite, 2 h;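 active means compounds giving at least 50% protection of heart cells from peroxide-induced death in the single-dose screen, raw or plate-pattern-corrected value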
Efflux pump mplx – blocks antifungal efflux pumps in multiplex yeast assay. 330,000 compounds, 0.44% hits. AID 485275. S. cerevisiae Candida pump triplex, Nile Red efflux. inhibition, % at 10 µM;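 active means plate passing quality check with inhibition over a set limit, or well fluorescence over plate mean plus 4 SD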;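 further: Nile Red retained in pooled yeast measured as flow cytometry median fluorescence; higher means more Nile Red kept so more efflux inhibition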
Yeast cmpd fluor – compound fluorescence in yeast efflux pump counter-screen. fluorescence ratio to DMSO, % at 10 µM. 1,700 compounds, 4% hits. shares compounds with Efflux pump mplx. AID 588517. S. cerevisiae AD/pABC3, flow cytometry;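 active means fluorescence ratio to DMSO above its plate's cutoff, the plate mean ratio plus 5 SD, cut at about 210% in these data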;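 further: unstained yeast with no Nile Red so the signal is compound autofluorescence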
Mdr1 pump inh – blocks the Candida albicans Mdr1 efflux pump in yeast; 1,700 compounds, 1% hits; inhibition, % at 10 µM; S. cerevisiae AD/CaMDR1, Nile Red efflux, flow cytometry; shares compounds with Efflux pump mplx; in the data active means inhibition above about 26%;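 further: higher means more Nile Red retained so more efflux inhibition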
CaCdr2 efflux inh – blocks the Candida albicans Cdr2 efflux pump in yeast; shares compounds with Efflux pump mplx; S. cerevisiae AD/CaCDR2, Nile Red retention, flow cytometry; Nile Red retention ratio vs DMSO, % at 10 µM; 1,700 compounds, 4% hits; in the data active means Nile Red retention ratio vs DMSO above about 190%;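 further: higher ratio means more blocking of Cdr2 efflux of the dye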
Cdr1 pump inh – inhibitors of Candida albicans Cdr1 efflux pump; inhibition, % at 10 µM; 1,700 compounds, 1% hits; S. cerevisiae AD/CaCDR1, Nile Red efflux, flow cytometry; shares compounds with Efflux pump mplx; AID 588522;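 active means inhibition above the screen-wide mean plus twice its standard deviation, cut at about 32% in these data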
Hits are given with their value.

COc1ccccc1N=Cc1c(C)[nH]n(-c2ccc(C)cc2C)c1=O was read as Calb FLC inactive, Cl transport mod inactive, PHOSPHO1 inh inactive, Cardio protect inactive and Efflux pump mplx inactive.
`COc1ccc2cc(CN(CC3CCCO3)S(=O)(=O)c3ccc(C(C)=O)cc3)c(=O)[nH]c2c1` (centres undefined) gave Calb FLC inactive, Cl transport mod inactive, PHOSPHO1 inh inactive, Cardio protect inactive, Efflux pump mplx 0.3, Yeast cmpd fluor inactive, Mdr1 pump inh inactive, CaCdr2 efflux inh inactive and Cdr1 pump inh 91.6.
For CC1CCCC(NC(=O)Cn2c(Cl)nc3c2c(=O)n(C)c(=O)n3C)C1C (centres undefined) the results were Cardio protect inactive and Efflux pump mplx inactive.
Screening Cc1ccc(CCNC(=O)CCCn2nc(C)c3c(C)n(-c4ccc(C)cc4)nc3c2=O)cc1 returned Calb FLC inactive, PHOSPHO1 inh inactive, Cardio protect inactive, Efflux pump mplx inactive, Yeast cmpd fluor inactive, Mdr1 pump inh inactive, CaCdr2 efflux inh inactive and Cdr1 pump inh inactive.
Screening Cn1c(SCc2nc3ccccc3[nH]2)nnc1-c1cccnc1 returned Calb FLC inactive, PHOSPHO1 inh inactive, Cardio protect inactive and Efflux pump mplx inactive.
Screening Cc1ccc(Nc2c(-c3ccc(N4CCOCC4)cc3)nc3ncccn23)cc1 returned Calb FLC inactive, Cl transport mod inactive, PHOSPHO1 inh inactive, Cardio protect inactive, Efflux pump mplx 0.9, Yeast cmpd fluor inactive, Mdr1 pump inh inactive, CaCdr2 efflux inh inactive and Cdr1 pump inh inactive.
COC(=O)c1ccc(C)c(NS(=O)(=O)c2cn(C)nc2C)c1 was read as Calb FLC inactive, PHOSPHO1 inh inactive, Cardio protect inactive and Efflux pump mplx inactive.
COc1ccc(NS(=O)(=O)c2cc(NC(=O)c3cccnc3Cl)ccc2N2CCCC2)cc1 was read as Calb FLC inactive, PHOSPHO1 inh inactive, Cardio protect inactive, Efflux pump mplx 0.5, Yeast cmpd fluor inactive, Mdr1 pump inh inactive, CaCdr2 efflux inh inactive and Cdr1 pump inh inactive.
Screening CCC(C(=O)Nc1cc(F)ccc1F)n1nc(C)c2c(C)n(-c3ccc(C)cc3)nc2c1=O (centres undefined) returned Calb FLC inactive, PHOSPHO1 inh inactive, Cardio protect inactive, Efflux pump mplx 5.0, Yeast cmpd fluor inactive, Mdr1 pump inh inactive, CaCdr2 efflux inh inactive and Cdr1 pump inh inactive.
For COc1ccc(-c2cc(=O)n(-c3ccc([N+](=O)[O-])cc3)[nH]2)cc1 the results were Calb FLC inactive, Cl transport mod inactive, PHOSPHO1 inh inactive, Cardio protect inactive, Efflux pump mplx 13.8, Yeast cmpd fluor inactive, Mdr1 pump inh inactive, CaCdr2 efflux inh inactive and Cdr1 pump inh inactive.
For CCCSc1ccc([C@H]2N[C@@](C)(C(=O)OC)[C@H]3C(=O)N(C)C(=O)[C@@H]23)cc1OC the results were Calb FLC inactive, Cardio protect inactive and Efflux pump mplx inactive.
For COc1ccc(C=C2c3ccccc3C(=O)c3ccccc32)c(OC)c1 the results were Calb FLC inactive, Cl transport mod inactive, PHOSPHO1 inh inactive, Cardio protect inactive and Efflux pump mplx inactive.
CC1CC(=O)N(CC(=O)Nc2ccc3c(c2)OCCO3)c2ccccc2S1 (centres undefined) was read as Calb FLC inactive, Cl transport mod inactive, PHOSPHO1 inh inactive, Cardio protect inactive, Efflux pump mplx inactive, Yeast cmpd fluor 530.6, Mdr1 pump inh inactive, CaCdr2 efflux inh inactive and Cdr1 pump inh inactive.
For Cc1nn(CCC(=O)NCc2ccc(OC(C)C)cc2)c(=O)c2nn(-c3ccccc3)c(C)c12 the results were Calb FLC inactive, PHOSPHO1 inh inactive, Cardio protect inactive, Efflux pump mplx inactive, Yeast cmpd fluor inactive, Mdr1 pump inh inactive, CaCdr2 efflux inh inactive and Cdr1 pump inh inactive.
CC(O)(c1cccnc1)c1nc(-c2cc(F)cc(F)c2)cs1 (centres undefined) was read as Cardio protect inactive.
O=S(=O)(c1ccc(Br)cc1)N1CCC2(CC1)OCCO2 was read as Calb FLC inactive, PHOSPHO1 inh inactive, Cardio protect inactive and Efflux pump mplx inactive.
`O=C(Cc1cccs1)N1CCN=C1SCc1ccccc1Cl` gave Calb FLC inactive, Cl transport mod inactive, PHOSPHO1 inh inactive, Cardio protect inactive, Efflux pump mplx 1.0, Yeast cmpd fluor inactive, Mdr1 pump inh inactive, CaCdr2 efflux inh inactive and Cdr1 pump inh inactive.
For O=C(CSc1cccc[n+]1[O-])Nc1cc(Cl)ccc1[N+](=O)[O-] the results were Cardio protect inactive and Efflux pump mplx inactive.
Screening CN1C(=O)c2ccc(Oc3ccccc3)cc2C1=O returned Calb FLC inactive, Cardio protect inactive and Efflux pump mplx inactive.
COc1ccc(CNC(=O)C(C)n2nc(C)c3c(C)n(-c4ccc(C)cc4)nc3c2=O)cc1 (centres undefined) was read as Calb FLC inactive, PHOSPHO1 inh inactive, Cardio protect inactive, Efflux pump mplx inactive, Yeast cmpd fluor inactive, Mdr1 pump inh inactive, CaCdr2 efflux inh inactive and Cdr1 pump inh inactive.
For CCN1CCCC1CNC(=O)Cn1cc(C)c(=O)[nH]c1=O (centres undefined) the results were Cardio protect inactive.
COC(=O)CN1C(=S)N(c2ccc(Cl)cc2)C(=O)C1CC(=O)Nc1ccc(Cl)cc1 (centres undefined) was read as Calb FLC inactive, Cl transport mod inactive, PHOSPHO1 inh inactive, Cardio protect inactive, Efflux pump mplx 0.5, Yeast cmpd fluor inactive, Mdr1 pump inh inactive, CaCdr2 efflux inh inactive and Cdr1 pump inh inactive.
`Cc1cccc(OCC(=O)N(Cc2ccc(C)o2)C2CCS(=O)(=O)C2)c1` (centres undefined) gave Calb FLC inactive, PHOSPHO1 inh inactive, Cardio protect inactive and Efflux pump mplx inactive.
